{"source": "PubChem BioAssay (NCI)", "note": "This is part of a sample that, as a whole, favours compounds with a hit. Of some 79,000 tested, about 15% had one in any assay. The source made the active and inactive calls. No stated cut-off is given here; in the data, active means growth inhibition above about 70%; inactive means the rest."}
{"assay": "NCI Yeast Anticancer Drug Screen. Data for the sgs1 mgt1 strain (AID 161);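 further: 0% = growth of cultures given vehicle only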", "details": "S. cerevisiae sgs1 mgt1 strain, at 50.0 µM, active compounds read high", "description": "Growth inhibition of yeast strains with defined genetic alterations is measured as a screen for potential anti-cancer activity. Selected strains with alterations in DNA damage repair or cell cycle control were exposed to compounds and growth inhibition was measured relative to vehicle treated controls. The strain used in this assay is sgs1 mgt1"}
{"smiles": "Cc1ccc(-c2noc(C)n2)cc1", "growth inhibition": "-2.75% (inactive)"}
{"smiles": "CCCCCCCCOC(=O)C12Oc3ccc(-c4ccc5c(c4O)C(O)=C4C(=O)CC(C)C(O)C4(C(=O)OCCCCCCCC)O5)c(O)c3C(O)=C1C(=O)CC(C)C2O", "note": "(stereo not given)", "growth inhibition": "11.4% (inactive)"}
{"smiles": "N#CCCOc1ccccc1", "growth inhibition": "-9.9% (inactive)"}
{"smiles": "C=C1CC2(C)CCC(OC(=O)C3(C)OC3C)C(C)(OC(C)=O)C2CC1=C(C)C", "note": "(stereo not given)", "growth inhibition": "7.55% (inactive)"}
{"smiles": "COC(=O)c1nc(Br)cnc1N", "growth inhibition": "2.1% (inactive)"}
{"smiles": "COc1ccc(OC)c(N(CN2C(=O)CCC2C(=O)O)C(C)=O)c1", "note": "(stereo not given)", "growth inhibition": "-13.3% (inactive)"}
{"smiles": "O=C(/C=C(\\[O-])c1ccccc1)CCCCCCC(=O)/C=C(\\[O-])c1ccccc1.O=C(/C=C(\\[O-])c1ccccc1)CCCCCCC(=O)/C=C(\\[O-])c1ccccc1.O=C(/C=C(\\[O-])c1ccccc1)CCCCCCC(=O)/C=C(\\[O-])c1ccccc1.[Y+3].[Y+3]", "growth inhibition": "8.75% (inactive)"}
{"smiles": "COc1ccc(N=C(C)C(C)=Nc2ccc(OC)cc2)cc1", "growth inhibition": "-15.1% (inactive)"}
{"smiles": "CC1CC(=O)N(N(C)C)C(C#N)(C#N)C1(C#N)C#N", "note": "(stereo not given)", "growth inhibition": "11.2% (inactive)"}
{"smiles": "O=C(NC1=NC2C=CC([N+](=O)[O-])=CC2S1)C(=O)Nn1c(=S)[nH]c2ccccc2c1=O", "note": "(stereo not given)", "growth inhibition": "20.2% (inactive)"}
{"smiles": "C=C1C(=O)OC2/C=C(\\CO)CC/C=C(\\CO)CC(OC(=O)C(C)C)C12", "note": "(stereo not given)", "growth inhibition": "-16% (inactive)"}
{"smiles": "O=c1c2ccccc2nc(-c2ccccc2)n1/N=C/c1ccccc1[N+](=O)[O-]", "growth inhibition": "26.8% (inactive)"}
{"smiles": "CNC(=S)c1nnsc1N", "growth inhibition": "21.6% (inactive)"}
{"smiles": "CC(=O)c1ccc(NC(=O)/C(CC(=O)/C=C/c2ccccc2)=N/NC(N)=S)cc1", "growth inhibition": "23.9% (inactive)"}
{"smiles": "C[C@]12CC[C@@H]3c4ccc(OS(N)(=O)=O)cc4CC[C@H]3[C@@H]1CCC2=O", "growth inhibition": "-2.05% (inactive)"}
{"smiles": "O=C1C=CC=C/C1=C1\\N=C(c2ccccc2OCC(=O)c2ccc(Br)cc2)SS1", "growth inhibition": "12.8% (inactive)"}
{"smiles": "CC(=O)C1=C(C)N2C(=NC3=C(CCc4ccccc43)C2c2cccc(Br)c2)S1", "note": "(stereo not given)", "growth inhibition": "-19.4% (inactive)"}
{"smiles": "COc1cc(Oc2c(C)c(Cl)c(OC)c(Cl)c2OC)c2c(c1Cl)COC2=O", "growth inhibition": "15.6% (inactive)"}
{"smiles": "CC(=Nc1ccncc1)C(C)=Nc1ccncc1", "growth inhibition": "89.8% (active)"}
{"smiles": "Cc1c(CNc2ccc(C(=O)NC(CC(=O)O)C(=O)O)cc2)ccc2nc(N)nc(N)c12", "note": "(stereo not given)", "growth inhibition": "47.8% (inactive)"}
{"smiles": "COc1cc2c(c3c1c(=O)c1ccccc1n3C)C=C([N+](=O)[O-])C(C)(C)O2", "growth inhibition": "16.6% (inactive)"}
{"smiles": "CCCCC1C(=O)N(c2ccc(S(=O)(=O)Nc3ccccn3)cc2)N(c2ccc(O)c(C(=O)O)c2)C1=O", "note": "(stereo not given)", "growth inhibition": "6.7% (inactive)"}
{"smiles": "Cc1ccc(OC2CC(n3cnc4ncnc(Cl)c43)OC2Oc2ccc(C)cc2)cc1", "note": "(stereo not given)", "growth inhibition": "13.9% (inactive)"}
{"smiles": "Clc1c(Cl)c(Cl)c2nn(C3CCCO3)nc2c1Cl", "note": "(stereo not given)", "growth inhibition": "-5.9% (inactive)"}
{"smiles": "C=CCNC1=C2C[C@@H](C)C[C@@H](OC)[C@@H](OC(=O)CCCN)[C@H](C)/C=C(\\C)[C@@H](OC(N)=O)[C@H](OC)/C=C\\C=C(/C)C(=O)NC(=CC1=O)C2=O", "growth inhibition": "14.2% (inactive)"}
{"smiles": "Cc1cc2nn(C3CCCO3)nc2cc1C", "note": "(stereo not given)", "growth inhibition": "-21.8% (inactive)"}
{"smiles": "CCOC(=O)COc1cc(-c2ccccc2)nc2cc(F)ccc12", "growth inhibition": "0.25% (inactive)"}
{"smiles": "CCOc1cc2c(cc1O)/C(=N/NS(=O)(=O)c1ccc(C)cc1)C[C@@H]1[C@@H]2CC[C@]2(C)[C@@H](O)CC[C@@H]12", "growth inhibition": "4.05% (inactive)"}
{"smiles": "CCC(c1ccc(N(C)C)cc1)C1NC(=S)NC1=O", "note": "(stereo not given)", "growth inhibition": "-17.6% (inactive)"}
{"smiles": "C=CC1=C(C)C2=NC1=CC1=NC(=C(CC)/C1=C\\O)C=C1N=C3C(=C1C)C(=O)[C@H](C(=O)OC)C3=C1NC(=C2)[C@@H](C)[C@@H]1CCC(=O)O", "growth inhibition": "4.1% (inactive)"}
{"smiles": "C=C(C)C(=O)OC1CC2(C)OC(=CC2=O)C(C)CC2OC(=O)C(=C)C12", "note": "(stereo not given)", "growth inhibition": "29% (inactive)"}
{"smiles": "COc1cc([C@H]2OC[C@@H]3C(c4cc(OC)c5c(c4)OCO5)OC[C@H]23)cc(OC)c1OC", "note": "(stereo not given in full)", "growth inhibition": "-26.9% (inactive)"}
{"smiles": "CSc1nc(Br)nc2ncn(C3CC(Oc4ccc(C)cc4)C(COc4ccc(C)cc4)O3)c12", "note": "(stereo not given)", "growth inhibition": "12.4% (inactive)"}
{"smiles": "COc1cc(-c2nc(SC)nc3c2CCc2ccccc2-3)cc(OC)c1OC", "growth inhibition": "2.95% (inactive)"}
{"smiles": "Cn1cnc2c(=O)[nH]c(=O)[nH]c21", "growth inhibition": "-43.4% (inactive)"}
{"smiles": "O=C1c2ccccc2-c2c1c1ccccc1c(=O)n2CCO", "growth inhibition": "60.4% (inactive)"}
{"smiles": "NC(Cc1ccc(S(=O)(=O)O)cc1)C(=O)NC(Cc1ccc(S(=O)(=O)O)cc1)C(=O)NC(Cc1ccc(S(=O)(=O)O)cc1)C(=O)NC(Cc1ccc(S(=O)(=O)O)cc1)C(=O)O", "note": "(stereo not given)", "growth inhibition": "5.2% (inactive)"}
{"smiles": "CC(=N\\N=C\\c1ccccn1)/C(C)=N/N=C/c1ccccn1", "growth inhibition": "-4.4% (inactive)"}
{"smiles": "O=C1c2c(O)cc(O)cc2OC(c2ccc(O)c(O)c2)C1O", "note": "(stereo not given)", "growth inhibition": "11.2% (inactive)"}
{"smiles": "O[C@H]1[C@H](O)[C@@H](Cn2nnc(-c3ccccc3)c2-c2ccccc2)OCO[C@@H]1Cn1nnc(-c2ccccc2)c1-c1ccccc1", "growth inhibition": "13.4% (inactive)"}
